Experimental data published in ChEMBL document CHEMBL4513216, “Probing the Open Global Health Chemical Diversity Library for Multistage-Active Starting Points for Next-Generation Antimalarials” (ACS Infect Dis, 2020).
Hit rate of the full screen: of about 68,000 compounds, about 2,700 (4%) showed an effect of 50% or more. Only a selection was taken, and strong results are over-represented in it overall.

The molecules below were run on Plasmodium berghei (assay: Screen against P. berghei liver stage (PbLuc), transformed with Luciferase, at 2uM). Conditions: tested at 2 uM.
Assay type: functional, HepG2

Row | SMILES | INHIBITION [%]
1 | CNC(=O)[C@H]1C[C@@H]2CN(S(=O)(=O)c3ccccc3)C[C@@H]2N1C(C)=O | 5.52
2 | Cc1noc(C)c1C(=O)N1CCCCC1c1cc(C)n2ccnc2n1 (configuration not stated) | 36.98
3 | Cn1c(=O)c2c(n3ncnc13)NC(=O)CC2c1cccc(Br)c1 (configuration not stated) | -13.28
4 | CC(C)Oc1cc(N2CCC(C(N)=O)CC2)nc(N)n1 | 54.41
5 | Cn1nc(C2CCCN2)c2c(C(=O)NC3CC3)cc(C3CC3)nc21 (configuration not stated) | 11.43
6 | CC(C)NC(=O)N1C[C@@H]2C[C@H](C(=O)N3CCCC3)[C@H](C1)O2 | -17.24
7 | Cc1nc2n(n1)CC(Nc1nc(C(F)(F)F)nc3ccccc13)CC2 (configuration not stated) | 19.12
8 | CC(C)CN1CCN(S(=O)(=O)c2cn(C)cn2)[C@H]2CS(=O)(=O)C[C@H]21 | 15.74
9 | CCc1cc(=O)[nH]c(SCc2ccccn2)n1 | 8.41
10 | COCCN1CC[C@@H]2O[C@@H](COCC(=O)N3CCCC3)CC[C@@H]21 | -14.49
11 | CC(CCc1ccccc1)NC(=O)Nc1cnn(CC(N)=O)c1 (configuration not stated) | 41.72
12 | Cc1nc(C2CCN(S(C)(=O)=O)CC2)nc2c1CCC(=O)N2CC(C)C | 0.12
13 | Cc1nc(NCCO)cc(C(C)Cn2nc(C)c(C)c2C)n1 (configuration not stated) | -16.2
14 | CC(NCC(=O)Nc1ccc(N2CCCCCC2)cc1)c1cccs1 (configuration not stated) | 23.68
15 | Cc1nc(NC(=O)c2c(-n3cnnn3)sc3c2CCC3)sc1C | 10.71
16 | Cc1cnc(N)c(C(=O)C2CCN(C(=O)c3cnc(C)cn3)CC2)c1 | 25.72
17 | CN(C)C(=O)CN1CCC2(CCN(C(=O)N3CCCC3)CC2)C1=O | -4.75
18 | CCC(O)CNc1ccc(-c2nc(CC(C)C)no2)cn1 (configuration not stated) | 69.71
19 | O[C@@H]1CC(CNCC2CCCC2)(COc2cccnc2)C[C@@H]1O (some centres not stated) | 42.64
20 | O=C1CC[C@@H](C(=O)N2CCC(Cn3cc(C4CCCCC4)nn3)CC2)N1 | 17.61
21 | CCC(=O)Nc1cccc(C(=O)NCCC2=CSC3=NCCCN23)c1 | -17.86
22 | O=C(NC1CCC1)[C@@H]1CCO[C@@H]2CCN(C3CCCC3)C[C@@H]21 | 23.93
23 | O=C(NCc1cc(-c2ccccc2)no1)NCC1CCCO1 (configuration not stated) | -3.26
24 | COc1cccc2ccc(CN3CCN(c4ccncc4)CC3)nc12 | 65.42
25 | CCN(CC)CCNC(=O)c1nn(CC)cc1Cl | 54.07
26 | CC(C)c1cc(C(=O)NC2CCN(CC(N)=O)CC2)nn1C(C)(C)C | 0.79

Row | SMILES | INHIBITION [%]
27 | Cn1cc(C(=O)N2CCCC(C(=O)CCc3ccccc3)C2)cn1 (configuration not stated) | 18.12
28 | Cc1ccc(NC(C)(C)c2nnnn2-c2ccc(Cl)cc2)c(C)c1 | -0.62
29 | Cc1cnn(CC2CCCCN2C(=O)c2c(C)noc2C)c1 (configuration not stated) | -13.24
30 | COc1cccc(CC2(C(=O)O)CCN(c3nccs3)CC2)c1 | 50.59
31 | O=C(COCc1ccccc1)N1CCCC1c1noc(C2CC2)n1 (configuration not stated) | 37.68
32 | Cc1cnc(N2CCC3(CCN(CC4CC4)C3=O)CC2)nc1 | 51.19
33 | CCn1nc(C)cc1C(=O)N1CC[C@H](OC)[C@H]2CN(CC3CC3)C[C@H]21 | 24.51
34 | CCCSCC(=O)NCc1cccc(CN(C)CC)c1 | 15.56
35 | CCCc1nc(CN(CC)Cc2ccc(S(C)(=O)=O)cc2)no1 | -5.31
36 | Cc1ncoc1C(=O)N1CC[C@@]2(C[C@H](NS(C)(=O)=O)CCO2)C1 | -43.98
37 | CN1CCC2(CC1)CN(C(=O)c1cccnc1)Cc1ccccc12 | -19.51
38 | Cc1n[nH]c(C)c1C1COCCN1C(=O)Cc1cccc(F)c1 (configuration not stated) | 13.24
39 | COc1ccc(CNC(=O)CCn2cc(C)cn2)cc1C | -14.47
40 | Cc1ccc(-n2nnc(C(=O)O)c2C)c(C)c1 | -2.64
41 | CC(CNC(=O)c1ccc(Cl)cc1F)N1CCCC1 (configuration not stated) | 9.57
42 | CCOc1ncccc1NC(=O)N1CCCN(C(=O)OC)CC1 | 12.81
43 | COCC[C@]1(O)CCN(Cc2ccccn2)C[C@H]1C | 5.39
44 | CCc1nc(CN2CCCN(c3ncnc4sccc34)CC2)no1 | 37.75
45 | COc1cc(-c2nc3c([nH]2)CCCNC3=O)ccc1O | -58.91
46 | CCNC(c1ccc(C)cc1)c1cccnc1 (configuration not stated) | -41.21
47 | O=C(COC[C@@]12CCC[C@@H]1CN(C1CCC1)C2)N1CCCC1 | 51.27
48 | O=C([C@H]1C[C@@H]2[C@@H](C1)OCCN2CC1CC1)N1CCCC1 | -1.29
49 | O=C(O)CC(NC(=O)CCCc1cccs1)c1ccc(F)cc1 (configuration not stated) | 57.2
50 | CCCN1CCCC2(CCN(S(=O)(=O)N3CCC(OC)CC3)C2)C1=O (configuration not stated) | -46.38
51 | Cc1nnc(CN(Cc2ccc(Cl)c(Cl)c2)C(C)C)o1 | 55.36
52 | CC1(C)CCN(S(=O)(=O)N2CCCC(c3cccc(C(=O)O)c3)C2)CC1 (configuration not stated) | 19.04

Row | SMILES | INHIBITION [%]
53 | Cc1noc(C)c1S(=O)(=O)NC(=O)COc1ccc2c(c1)CCC2 | 56.78
54 | Cc1ccc2cc(C3(O)CCN(C(=O)[C@@H]4CCCCN4)CC3)ccc2n1 | 53.98
55 | Cn1nc2c(cc1=O)CN(c1ncnc3ccsc13)CC2 | -37.96
56 | COc1ccccc1CN1CC[C@H]2C[C@H](C(=O)N3CCCC3)O[C@H]2C1 | 15.89
57 | CNC(=O)c1noc(CN2CC[C@](C)(O)[C@H](C)C2)n1 | -44.85
58 | CCC[C@@H]1CN(Cc2ccccc2-c2ccco2)C[C@H]1NC(C)=O | 28.19
59 | c1cncc(-c2noc(CN3CCOC(Cn4cccn4)C3)n2)c1 (configuration not stated) | -0.12
60 | COCC(=O)NC(C)Cc1cccc(Cl)c1 (configuration not stated) | -20.82
61 | c1ccc(CN2CCNCC(Cc3cnccn3)C2)cc1 (configuration not stated) | 6.19
62 | CN(CC1CCCC1)C(=O)c1cn(C)nc1-c1cccnc1 | 32.67
63 | CC(CN1CCOCC1)NC(=O)N(C)Cc1ccc(Cl)s1 (configuration not stated) | 2.8
64 | CCc1nnc2n1CCN(Cc1nc(-c3ccoc3)no1)C2 | 73.05
65 | O=C([C@H]1C[C@H]2OCC[C@H]2N(CC2CC2)C1)N1CCCC1 | 63.14
66 | CNC(=O)c1cc2c(nc1NCC(C)C)CCN(CC1CC1)CC2 | 57.85
67 | O=C(NCC1CCC2(CCNCC2)CO1)c1cnccn1 (configuration not stated) | -13.14
68 | CC(C)(Oc1ccc(F)cc1)C(=O)NCc1ccco1 | 58.14
69 | CCC(=O)N1CCC2(C=C(C(=O)N(C)C)c3ccccc32)CC1 | -19.05
70 | COCc1cc(CC2(NC3CCCCC3)COC2)no1 | -9.98
71 | O=C(N[C@@H]1CN(Cc2ccc3[nH]ccc3c2)C[C@H]1O)c1cscn1 | -0.83
72 | COc1cc(CCC(=O)NC(C)(C)C)ccc1OCC(F)(F)F | -1.02
73 | CN(Cc1nc(C2CC2)no1)C1CCS(=O)(=O)C1 (configuration not stated) | 31.27
74 | CSCC(C)(O)CNC(=O)c1ccc(F)cc1Cl (configuration not stated) | -29.65
75 | c1cnc2c(c1)nc1n2[C@@H](CNCc2nccs2)COC1 | -111.95
76 | Cc1csc(N2CCN(Cc3cscn3)CC2C)n1 (configuration not stated) | -7.32
77 | C[C@H]1CN(C(=O)c2cscn2)C[C@@]12CCN(c1ccsc1)C2=O | 55.8
78 | COCCC(=O)N1CCCC1c1nccc(C)n1 (configuration not stated) | -17.21

Row | SMILES | INHIBITION [%]
79 | FC(F)(F)c1cccc(N2CCC(NCc3cccnc3)CC2)c1 | 47.23
80 | c1cncc(COCc2cncc3c2CCN(Cc2ccoc2)C3)c1 | 25.5
81 | COc1ccccc1C1CC(=O)Nc2nc(N3CCCCC3)sc21 (configuration not stated) | -71.12
82 | CCNC(=O)N1CCc2ccc(NC(=O)C(C)c3ccsc3)cc21 (configuration not stated) | -44.17
83 | CCN(CC)C(=O)c1cc(Br)cc(S(=O)(=O)N2CCOCC2)c1F | 0.48
84 | CNS(=O)(=O)CCN1CC(c2ccccc2)(c2ccccc2)CCC1=O | 40.51
85 | CCn1cnnc1CNC(=O)N(C)Cc1cccc(OC(F)F)c1 | 64.16
86 | COc1ccc(C(=O)N2CCOCC2c2[nH]ncc2C)cc1F (configuration not stated) | -53.71
87 | Cn1nc2c(cc1=O)CN(Cc1coc(-c3ccccc3)n1)CC2 | 17.31
88 | Cn1nc(Cn2ccnc2)c2c1CN(Cc1ccoc1)C2 | 4.26
89 | CCCN(CC)C(=O)c1cc(Cn2c(C)nc3ccccc32)[nH]n1 | 38.75
90 | O=C1OCCN1CCc1nc(-c2cc3c4c(c2)CC(=O)N4CCC3)cs1 | 78.51
91 | CCCNC(=O)C(C)n1nc(-c2ccc(C)o2)cc(N)c1=O (configuration not stated) | 0.86
92 | CN(C)C(=O)CN1CCC2(CCN(C(=O)N(C)C)CC2)C1=O | 54.01
93 | CC1=N[C@@]2(CC[C@@H]3CN(CC4CC4)C[C@@H]32)C(=O)N1CC(C)C | 28.85
94 | COCCN1CCC(CNC(=O)C2(c3cc(C)cc(C)c3)CC2)CC1 | 39.72
95 | CCc1ccc(C2CC(=O)Nc3c2c(=O)[nH]n3C(C)C)cc1 (configuration not stated) | -9.13
96 | Cc1cc(CN2CCC(CNC(=O)Cc3ccc(F)cc3)C2)[nH]n1 (configuration not stated) | -73.43
97 | CCc1cnc(CN(C(C)=O)C2CCN(CCc3ccncc3)C2)o1 (configuration not stated) | 17.31
98 | Cc1cc(-c2ccccc2C(=O)O)nc(C2CCCCN2C)n1 (configuration not stated) | 11.52
99 | COCCN1CC[C@@H]2OC(COCC(=O)N3CCCC3)CC[C@@H]21 (some centres not stated) | 51.05
100 | CCCC(=O)NCC(=O)NC(c1ccc(Cl)cc1)C(F)(F)F (configuration not stated) | 28.25
101 | CC(C)N(CCCNC(=O)C1CC(=O)N(C)C1)S(C)(=O)=O (configuration not stated) | 2.97
102 | Cc1cc(C)nc(N2CCCC(C)(c3[nH]ncc3C(=O)N(C)C)C2)n1 (configuration not stated) | -81.44
